# Data from PubChem BioAssay (NCATS).
# Several values for one entry are separate records, joined by “and”; a condition that tells them apart may be missing. Equal values may be shown once. Results filed as inconclusive are left out. Activity calls are given as the source filed them. Unless noted, calls follow the shape of the dose curve; as a rule, active = well fitted curve in the direction sought with a large enough effect; inconclusive = small, poorly fitted or top-dose-only effect, or another doubt; inactive = no such curve, though single readings can be large; an effect the other way counts as inactive or inconclusive.
# Key:
# [1] = target: Estrogen receptor (Homo sapiens) (UniProt P03372); experiment: qHTS assay for small molecule agonists of estrogen receptor alpha signaling (AID 588514; calls by dose curve; also: nearly all actives have a fitted effect of over 70% in size; also: potency is read from the fitted curve at half-maximal effect;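 as to activation: 0% = vehicle only and 100% = reference agonist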)
# Chain of Estrogen receptor (Homo sapiens) (P03372 whole entry, looked up): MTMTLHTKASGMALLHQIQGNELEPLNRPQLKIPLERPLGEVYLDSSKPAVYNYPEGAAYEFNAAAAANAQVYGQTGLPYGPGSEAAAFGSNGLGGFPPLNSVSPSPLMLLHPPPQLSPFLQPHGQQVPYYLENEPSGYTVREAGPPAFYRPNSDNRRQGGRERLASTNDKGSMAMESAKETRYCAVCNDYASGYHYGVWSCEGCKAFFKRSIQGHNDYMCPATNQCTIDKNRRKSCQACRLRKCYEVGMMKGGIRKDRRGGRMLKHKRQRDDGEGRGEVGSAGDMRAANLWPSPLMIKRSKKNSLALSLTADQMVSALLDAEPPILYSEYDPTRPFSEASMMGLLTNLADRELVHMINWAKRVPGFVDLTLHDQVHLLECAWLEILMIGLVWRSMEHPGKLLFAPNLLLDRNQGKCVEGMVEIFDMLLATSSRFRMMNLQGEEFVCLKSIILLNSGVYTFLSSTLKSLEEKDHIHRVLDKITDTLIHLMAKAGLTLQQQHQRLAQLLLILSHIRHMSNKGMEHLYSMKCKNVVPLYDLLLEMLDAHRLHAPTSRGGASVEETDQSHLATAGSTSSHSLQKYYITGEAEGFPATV
# Outline: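 Cells were plated at 5000/well, incubated 4 hrs at 37 C, dosed with compound titration series, incubated 18 hrs at 37 C, loaded with CCF4 dye for 2 hrs at RT, then fluorescence was read.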
# [2] = target: Glucocorticoid receptor (Homo sapiens) (UniProt P04150); experiment: qHTS assay for small molecule antagonists of glucocorticoid receptor signaling (AID 588533; active = well fitted inhibition curve with a large enough effect in the signal ratio, with a control signal flat, not every such curve was filed as active; the % refers to the signal ratio;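 also: cells stimulated with 2 nM dexamethasone as agonist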; also: potency is read from the fitted curve at half-maximal effect; as to activity change, negative = inhibition: % is scaled to controls: 0 for no effect and ±100 for the full control effect)
# Chain of Glucocorticoid receptor (Homo sapiens) (P04150 whole entry, looked up): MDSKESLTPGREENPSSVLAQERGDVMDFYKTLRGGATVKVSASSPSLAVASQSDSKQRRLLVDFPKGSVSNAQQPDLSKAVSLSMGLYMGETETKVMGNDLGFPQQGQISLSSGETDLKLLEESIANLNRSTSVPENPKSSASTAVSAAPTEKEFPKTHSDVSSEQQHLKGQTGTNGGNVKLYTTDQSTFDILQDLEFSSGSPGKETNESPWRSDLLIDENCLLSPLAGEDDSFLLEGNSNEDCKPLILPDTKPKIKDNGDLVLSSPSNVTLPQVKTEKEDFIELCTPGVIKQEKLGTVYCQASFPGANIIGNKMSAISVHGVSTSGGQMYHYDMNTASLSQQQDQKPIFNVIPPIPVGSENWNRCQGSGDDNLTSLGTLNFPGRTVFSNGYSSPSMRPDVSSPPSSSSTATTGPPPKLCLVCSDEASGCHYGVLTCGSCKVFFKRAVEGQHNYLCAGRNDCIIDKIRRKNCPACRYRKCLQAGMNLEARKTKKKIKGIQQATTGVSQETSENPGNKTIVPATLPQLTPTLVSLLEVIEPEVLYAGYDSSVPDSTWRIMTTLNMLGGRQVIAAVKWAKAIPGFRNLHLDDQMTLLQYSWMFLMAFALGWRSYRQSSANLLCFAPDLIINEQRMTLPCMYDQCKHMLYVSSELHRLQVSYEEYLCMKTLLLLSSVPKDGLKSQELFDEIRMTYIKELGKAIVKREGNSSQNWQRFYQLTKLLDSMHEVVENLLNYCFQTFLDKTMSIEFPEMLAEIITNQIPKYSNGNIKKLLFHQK
# Outline: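 Antagonist-mode qHTS: compound titrations added to GRE-bla HeLa cells, then dexamethasone 2 nM final; 18 h, 37 C. CCF4 FRET fluorescence normalized to dexamethasone and DMSO; IC50 from Hill fit.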
# [3] = target: Vitamin D3 receptor (Homo sapiens) (UniProt P11473); experiment: qHTS assay for small molecule agonists of vitamin D receptor signaling (AID 588543; calls by dose curve; also: potency is read from the fitted curve at half-maximal effect;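 as to activation: 0% = DMSO basal and 100% = reference agonist control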)
# Chain of Vitamin D3 receptor (Homo sapiens) (P11473 whole entry, looked up): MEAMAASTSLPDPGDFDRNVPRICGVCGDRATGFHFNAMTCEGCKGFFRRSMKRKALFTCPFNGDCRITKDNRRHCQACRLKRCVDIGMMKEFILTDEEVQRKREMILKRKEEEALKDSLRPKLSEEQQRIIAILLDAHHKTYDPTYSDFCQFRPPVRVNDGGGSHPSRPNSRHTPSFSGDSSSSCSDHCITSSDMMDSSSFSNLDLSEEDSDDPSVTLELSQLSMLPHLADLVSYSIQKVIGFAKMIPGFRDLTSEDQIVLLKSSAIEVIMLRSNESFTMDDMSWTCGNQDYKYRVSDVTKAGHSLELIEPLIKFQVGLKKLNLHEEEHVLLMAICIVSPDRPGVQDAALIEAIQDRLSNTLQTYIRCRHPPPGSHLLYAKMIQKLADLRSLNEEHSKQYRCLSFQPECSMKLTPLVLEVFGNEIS
# Outline: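 qHTS in agonist mode: compound titrations stimulate a VDR-driven β-lactamase reporter in HEK293T cells over 16 h at 37 °C. Response normalized to 50 nM 1α,25-dihydroxyvitamin D3 = 100%, DMSO = 0%; Hill fitting gives EC50 and maximal response.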
# [4] = qHTS assay for small molecule activators of the p53 signaling pathway (AID 651743; active = well fitted activation curve with a large enough effect in the signal ratio, not every such curve was filed as active; the % refers to the signal ratio; also: potency is read from the fitted curve at half-maximal effect; as to activation: % of control where 0% means no effect); details: HCT-116 p53RE-bla, beta-lactamase FRET ratio, 16 h; activation: stronger effect = higher value
# Outline: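 Read-out is fluorescence intensity from the LiveBLAzer B/G FRET substrate, added for 2 hours at room temperature after HCT-116 p53RE-bla cells had been incubated with compounds for 16 hours at 37 C.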
# [5] = target: Catechol O-methyltransferase (Homo sapiens) (UniProt P21964); experiment: Confirmatory Screen for Target Class Profiling of Small Molecule Inhibitors of Methyltransferases (AID 1745852); details: MTase-Glo luminescence, SAH detection, recombinant enzyme; measured here: COMT max response; stronger effect = lower value; as to activity change, negative = inhibition: % is scaled to controls: 0 for no effect and ±100 for the full control effect
# Chain of Catechol O-methyltransferase (Homo sapiens) (P21964 whole entry, looked up): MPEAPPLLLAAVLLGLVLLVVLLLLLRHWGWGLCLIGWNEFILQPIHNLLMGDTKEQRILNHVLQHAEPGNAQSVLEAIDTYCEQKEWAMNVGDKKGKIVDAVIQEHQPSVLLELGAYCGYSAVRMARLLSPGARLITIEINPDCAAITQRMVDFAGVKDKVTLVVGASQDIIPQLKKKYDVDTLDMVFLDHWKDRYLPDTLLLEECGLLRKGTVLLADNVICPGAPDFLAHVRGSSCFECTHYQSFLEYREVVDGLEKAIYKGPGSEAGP
# [6] = target: Guanidinoacetate N-methyltransferase (Homo sapiens) (UniProt Q14353); experiment: as above; details: activity change, negative = inhibition: at 57.3 µM (top of the series) unless noted
# [7] = target: Nicotinamide N-methyltransferase (Homo sapiens) (UniProt P40261); experiment: as above; details: MTase-Glo luminescence, SAH detection, recombinant enzyme; measured here: NNMT max response; stronger effect = lower value
# Chain of Nicotinamide N-methyltransferase (Homo sapiens) (P40261 whole entry, looked up): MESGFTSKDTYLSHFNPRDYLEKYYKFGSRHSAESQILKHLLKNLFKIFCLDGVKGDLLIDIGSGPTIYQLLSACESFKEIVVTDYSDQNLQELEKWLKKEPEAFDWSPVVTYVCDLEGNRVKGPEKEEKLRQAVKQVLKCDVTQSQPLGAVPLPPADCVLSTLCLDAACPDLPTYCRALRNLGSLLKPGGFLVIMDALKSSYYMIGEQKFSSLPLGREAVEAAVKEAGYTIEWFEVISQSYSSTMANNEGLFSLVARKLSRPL
# [8] = target: Phenylethanolamine N-methyltransferase (Homo sapiens) (UniProt P11086); experiment: as above; details: MTase-Glo luminescence, SAH detection, recombinant enzyme; measured here: PNMT max response; stronger effect = lower value
# Chain of Phenylethanolamine N-methyltransferase (Homo sapiens) (P11086 whole entry, looked up): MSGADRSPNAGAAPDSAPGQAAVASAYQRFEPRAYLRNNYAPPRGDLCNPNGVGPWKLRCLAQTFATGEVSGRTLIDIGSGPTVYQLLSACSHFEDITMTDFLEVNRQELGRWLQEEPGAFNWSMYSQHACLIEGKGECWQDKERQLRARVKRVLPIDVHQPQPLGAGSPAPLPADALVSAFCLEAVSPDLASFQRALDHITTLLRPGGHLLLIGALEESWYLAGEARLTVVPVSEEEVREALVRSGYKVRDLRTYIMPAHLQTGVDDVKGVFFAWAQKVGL
# [9] = target: Mitogen-activated protein kinase 10 (Mus musculus) (UniProt Q61831); experiment: JNK3 AlphaScreen Assay (AID 530; active = well fitted curve in either direction with a large enough effect, not every such curve was filed as active;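 also: kinase came from lysate of stimulated human HepG2 cells; signal reports phosphorylation of biotinylated GST-cJun 1-79 at Ser73 with 10 µM ATP; % is scaled to controls: 0 for no effect and ±100 for the full control effect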)
# Outline: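 Compound titrations were preincubated 15 minutes at room temperature with substrate, antibody and pre-activated JNK3-containing HepG2 lysate. Reactions were started with 10 uM ATP and stopped with EDTA-containing bead buffer for AlphaScreen detection.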
# [10] = target: Cytochrome P450 3A4 (Homo sapiens) (UniProt P08684); experiment: qHTS Assay for Inhibitors and Substrates of Cytochrome P450 3A4 (AID 884); also: % is scaled to controls: 0 for no effect and ±100 for the full control effect; nearly all actives have a fitted effect of over 50% in size
# Chain of Cytochrome P450 3A4 (Homo sapiens) (P08684 whole entry, looked up): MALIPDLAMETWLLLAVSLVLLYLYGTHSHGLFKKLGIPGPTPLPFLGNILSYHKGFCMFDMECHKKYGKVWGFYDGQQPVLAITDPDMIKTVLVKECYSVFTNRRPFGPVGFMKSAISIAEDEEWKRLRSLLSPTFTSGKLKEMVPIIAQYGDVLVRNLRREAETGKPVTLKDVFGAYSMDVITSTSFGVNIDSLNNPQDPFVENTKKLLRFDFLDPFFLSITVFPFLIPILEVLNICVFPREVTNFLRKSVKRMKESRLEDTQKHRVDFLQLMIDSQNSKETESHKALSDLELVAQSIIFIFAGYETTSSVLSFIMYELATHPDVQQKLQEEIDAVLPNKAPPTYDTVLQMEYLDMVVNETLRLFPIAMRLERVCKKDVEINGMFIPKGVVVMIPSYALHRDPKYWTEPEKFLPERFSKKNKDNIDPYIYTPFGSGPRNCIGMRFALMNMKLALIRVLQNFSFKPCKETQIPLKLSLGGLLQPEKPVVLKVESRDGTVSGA
# Outline: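 20 nM human CYP3A4 with 25 uM Luciferin-PPXE (at KM) in 200 mM KPO4, preincubated 10 min with compound; NADPH regeneration started a 60 min RT reaction. Luciferin detected by luminescence, normalized to 57 uM ketoconazole as full inhibition.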
# [11] = qHTS assay for small molecule agonists of retinoid X receptor alpha signaling (AID 588544; calls by dose curve;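 as to activation: 0% = DMSO basal wells and 100% = reference agonist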); details: HEK293T RXRa-UAS-bla, beta-lactamase reporter, 18 h; 530 nm emission
# [12] = target: Retinoic acid receptor RXR-alpha (Homo sapiens) (UniProt P19793); experiment: as above
# Chain of Retinoic acid receptor RXR-alpha (Homo sapiens) (P19793 whole entry, looked up): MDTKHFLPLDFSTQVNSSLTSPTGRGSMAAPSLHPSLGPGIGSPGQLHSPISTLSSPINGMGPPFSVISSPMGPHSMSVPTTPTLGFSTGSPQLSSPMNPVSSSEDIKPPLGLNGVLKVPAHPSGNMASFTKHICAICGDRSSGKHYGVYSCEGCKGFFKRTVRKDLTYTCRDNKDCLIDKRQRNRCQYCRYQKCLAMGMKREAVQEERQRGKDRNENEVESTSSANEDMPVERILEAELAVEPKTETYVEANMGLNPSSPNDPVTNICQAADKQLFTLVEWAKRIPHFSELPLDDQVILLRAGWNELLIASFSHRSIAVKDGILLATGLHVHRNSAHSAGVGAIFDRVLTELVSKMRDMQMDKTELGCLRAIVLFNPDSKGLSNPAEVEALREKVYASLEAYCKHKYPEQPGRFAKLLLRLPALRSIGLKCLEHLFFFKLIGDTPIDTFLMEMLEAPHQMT
# [13] = qHTS assay for small molecule antagonists of retinoid X receptor alpha signaling (AID 588546; active = well fitted inhibition curve with a large enough effect in the signal ratio, with a control signal flat, not every such curve was filed as active; the % refers to the signal ratio;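 also: cells stimulated with 9-cis-retinoic acid as agonist; % is scaled to controls: 0 for no effect and ±100 for the full control effect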); details: HEK293T RXRa-UAS-bla, beta-lactamase ratio, antagonist mode; measured here: W530 green channel, cytotoxicity proxy
# Outline: (§1)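 Beta-lactamase reporter inhibition, read as CCF4 fluorescence ratio (ex 405, em 460/530 nm) after 2 h at RT. HEK293T UAS-bla cells, 2500/well, were stimulated with 9-cis-RA at 500 or 100 nM final alongside test compound for 18 h at 37 C.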
# [14] = target: Retinoic acid receptor RXR-alpha (Homo sapiens) (UniProt P19793); experiment: as above; details: HEK293T RXRa-UAS-bla, beta-lactamase ratio, antagonist mode
# Outline: as §1
# [15] = qHTS assay for small molecule agonists of the antioxidant response element (ARE) signaling pathway measured by Nrf2-dependant transcriptional activity (AID 720636; active = well fitted curve in the direction sought with a large enough effect in the repeat runs; an effect the other way counts as inactive or inconclusive; also: % of control where 0% means no effect)
# Outline: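 Nrf2-dependent transcription read as ONE-Glo luciferase signal from ARE-luc HepG2 reporter cells after 16 hr compound treatment at 37 C, 5% CO2, in assay medium with 1% dialyzed FBS.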
# [16] = qHTS assay for cell viability of HEK293 cells (AID 743288); details: ATP luminescence (CellTiter-Glo), 18 h; max response: stronger effect = lower value; also: % is scaled to controls: 0 for no effect and ±100 for the full control effect; nearly all actives have a fitted effect of over 50% in size
# Outline: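 The Tox21 protocol used parental HEK293 cells treated for 18 h at 37 C with compounds delivered by pintool; ATP-coupled luminescence after 30 min at room temperature gave viability.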
# [17] = target: Ubiquitin carboxyl-terminal hydrolase 1 (Homo sapiens) (UniProt O94782); experiment: Inhibitors of USP1/UAF1: Pilot qHTS (AID 504865); also: nearly all actives have a fitted effect of over 35% in size; also: potency is read from the fitted curve at half-maximal effect
# Outline: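 Kinetic fluorescence assay: 1nM USP1/UAF1, 15 min compound preincubation, then 150nM Ub-Rho; 480/540 nm.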
# [18] = target: Furin (Homo sapiens) (UniProt P09958); experiment: Furin counterscreen qHTS for Zika virus inhibitors (AID 1347149);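 also: purified recombinant full-length human furin enzyme at 5 nM; fluorescence gain from furin cutting a BOC-RVRR-AMC peptide substrate over 15 min; top concentration of the series differs between compounds; plate controls were no-inhibitor control for no effect and no-enzyme control for full effect; nearly all actives have a fitted effect of over 70% in size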
# Chain of Furin (Homo sapiens) (P09958 whole entry, looked up): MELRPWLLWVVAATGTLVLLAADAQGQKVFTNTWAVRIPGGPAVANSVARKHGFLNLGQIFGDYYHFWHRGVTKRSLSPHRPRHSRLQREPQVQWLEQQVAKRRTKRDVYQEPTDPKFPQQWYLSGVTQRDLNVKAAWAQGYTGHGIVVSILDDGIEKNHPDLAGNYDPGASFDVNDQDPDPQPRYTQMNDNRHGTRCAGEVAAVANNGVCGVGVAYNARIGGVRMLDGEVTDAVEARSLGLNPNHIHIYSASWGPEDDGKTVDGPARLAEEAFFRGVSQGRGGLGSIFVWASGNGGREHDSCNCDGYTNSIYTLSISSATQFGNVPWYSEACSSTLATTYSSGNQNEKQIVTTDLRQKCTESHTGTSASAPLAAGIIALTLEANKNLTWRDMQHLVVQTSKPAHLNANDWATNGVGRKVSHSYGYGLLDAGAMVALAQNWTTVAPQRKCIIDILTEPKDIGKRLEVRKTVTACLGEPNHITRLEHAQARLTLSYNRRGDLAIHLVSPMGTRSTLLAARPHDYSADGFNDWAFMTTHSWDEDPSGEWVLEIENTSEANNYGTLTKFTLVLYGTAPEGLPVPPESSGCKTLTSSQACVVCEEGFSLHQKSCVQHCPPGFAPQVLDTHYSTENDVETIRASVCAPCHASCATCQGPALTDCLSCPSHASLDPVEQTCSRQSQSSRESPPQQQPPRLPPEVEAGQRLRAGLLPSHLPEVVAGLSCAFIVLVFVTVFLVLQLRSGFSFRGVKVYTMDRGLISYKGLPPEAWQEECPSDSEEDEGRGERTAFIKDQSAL
# Outline: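 Fluorogenic cleavage of BOC-RVRR-AMC (2 microM final, Km ~15 µM) was monitored (ex 340, em 450 nm) at 37C after 15 min RT preincubation of 5 nM furin with compounds in HEPES pH 7.0 buffer with CaCl2 and Triton X-100. Percent inhibition was fitted to a 4-parameter Hill curve.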
# [19] = test system: Zika virus NS2B-NS3 protease (unlinked); experiment: Optimization of GU AMC qHTS for Zika virus inhibitors: Unlinked NS2B-NS3 protease assay (AID 1347151);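 also: 0% = no-inhibitor control and -100% = no-enzyme control; nearly all actives have a fitted effect of over 80% in size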
# Outline: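 Percent inhibition is derived from the 15-min change in AMC fluorescence, normalized against no-inhibitor and no-enzyme controls, then fitted to a 4-parameter Hill curve. Aprotinin was the intraplate control.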
# [20] = qHTS profiling of the MIPE4 collection as inhibitors of Plasmodium falciparum (3D7) proliferation (AID 743344; call rule not given here;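 also: scaled between DMSO vehicle wells and 0.29 µM artemisinin as full inhibition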); details: P. falciparum 3D7 in erythrocytes, SYBR Green DNA fluorescence, 72 h; at 28.5 µM (top of the series) unless noted
# Outline: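 Erythrocytes infected with P. falciparum (0.3% parasitemia, 2.5% hematocrit) incubated with compounds 72 h at 37 C, 5% CO2. Lysis with saponin/Triton buffer containing SYBR Green I, overnight at room temperature in the dark; DNA fluorescence (485/535 nm) normalised to 0.29 uM artemisinin and DMSO.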
smiles,measurement,setting,value
C[C@@H]1Cc2c(Cl)cc(C(=O)N[C@@H](Cc3ccccc3)C(=O)O)c(O)c2C(=O)O1,Potency,[1],44.7 µM (active)
same,Potency,[2],0.891 µM (active)
same,Potency,[3],44.7 µM (active)
same,Potency,[4],0.891 µM (active)
CCOC(=O)c1ccnc2cc(C(OCCN3CCCCC3)c3ccccc3Cl)sc12 (centres undefined),activity,[5],-1.68%
same,"activity change, negative = inhibition",[6],9.58%
same,activity,[7],-18.4%
same,activity,[8],-4.81%
CC(C)OC(=O)c1ccnc2cc(C(OCCN3CCCCC3)c3ccccc3Cl)sc12 (centres undefined),activity,[5],3.41%
same,"activity change, negative = inhibition",[6],8.86%
same,activity,[7],-30.3%
same,activity,[8],-6.38%
N#Cc1ccc(N2CCN(C(=O)COc3ccc4[nH]cc(CCN)c4c3)CC2)cc1,activity,[5],-2.1%
same,"activity change, negative = inhibition",[6],0.371%
same,activity,[7],2.26%
same,activity,[8],2.22%
COC(=O)c1ccccc1C(=O)OC,outcome,[9],inactive
same,Potency,[10],inactive
same,Potency,[1],inactive
same,Potency,[2],inactive
same,Potency,[3],inactive
same,max response,[11],-8.66%
same,outcome,[12],inactive
same,max response,[13],-2.9%
same,max response,[14],2.81% (inactive)
same,activation,[4],-1.52% (inactive) and -1.95% (inactive)
same,Potency,[15],inactive
same,max response,[16],-1.85% (inactive) and 5.33% (inactive)
Oc1cc[c]([Hg][Cl])cc1,Potency,[17],50.1 µM (active)
C[C@H]1[C@H]2Cc3ccc(O)cc3[C@]1(C)CCN2CCc1ccccc1,Potency,[18],inactive
same,outcome,[19],inactive
OCCN(CCO)CCO,max response,[11],-6.39%
same,outcome,[12],inactive
same,max response,[13],-16.2%
same,max response,[14],-4.54% (inactive)
same,Potency,[15],inactive
same,max response,[16],-0.515% (inactive)
CCN(CC)/[N+]([O-])=N/O,Potency,[17],inactive
CN1CC[C@@]23CCCC[C@@H]2[C@@H]1Cc1ccc(O)cc13,outcome,[9],inactive
same,Potency,[18],inactive
same,outcome,[19],inactive
Cc1ccc2c(c1)[C@]13CCCC[C@@H]1[C@H](C2)N(C)CC3,Potency,[18],inactive
same,outcome,[19],inactive
CCOc1cc(C=O)ccc1O,outcome,[9],inactive
same,Potency,[10],inactive
same,Potency,[2],inactive
same,Potency,[3],inactive
same,max response,[11],11.5%
same,outcome,[12],inactive
same,max response,[13],0.367% and -12.6%
same,max response,[14],1.38% (inactive) and 4.11% (inactive)
same,activation,[4],-1.8% (inactive)
same,Potency,[15],inactive
same,max response,[16],-8.41% (inactive) and -7.59% (inactive)
C[N+](C)(C)CC(=O)[O-],Potency,[10],inactive
same,Potency,[17],inactive
CN1c2cc(O)c(N=NC(N)=O)cc2CC1S(=O)(=O)O (centres undefined),"parasite growth, % of DMSO control",[20],37.8%
COc1ccc(C2(C#N)CCC(C(=O)O)CC2)cc1OC1CCCC1 (centres undefined),"parasite growth, % of DMSO control",[20],91.7%
CN1[C@H]2CC(OC(=O)[C@@H](CO)c3ccccc3)C[C@H]1[C@H]1O[C@H]12 (some centres undefined),"parasite growth, % of DMSO control",[20],96.6%
